Measured values: the OligoGym collection

target: ARL4D; experiment: pooled miR-30 sensor sort-seq; sequence = guide strand; conditions: shRNA
Also: reference of the scale not given here.

| Sequence | sensor-assay potency score (higher = more potent) |
| --- | --- |
| ATTCGGTGCAACTCCACCTTGG | -0.512 |
| TTCCTCTTGAGGATCATCTCAT | 0.0255 |
| AAGAGCGCCACAGTGGTCGCAG | -0.161 |
| TTTGGTGGGGACACTCTGGACA | -0.71 |
| TTCTCGGTGTTGAAGCCTTTGG | -1.06 |
| TTGCACATGAGTGAGAGTGGCG | -0.774 |
| TTGGAAGGTGATGCCACGCGAT | -0.67 |
| TGGAAGGTGATGCCACGCGATC | -1.76 |
| TTGTTGGCCAGCACCAGCACTG | -0.806 |
| TGGACAAACTCCTTGAACTTGA | -0.891 |
| TCCTCTTGAGGATCATCTCATA | -1.96 |
| TATAAGAGCGCCACAGTGGTCG | -0.158 |
| AGACCGTCCACAGCGCTGCAGC | -1.79 |
| TACGTCTCCACAGTCCTGCAGC | -0.421 |
| TTCGGTGCAACTCCACCTTGGC | 0.0163 |

target: ARL8B; experiment: as above; conditions: shRNA

| Sequence | sensor-assay potency score (higher = more potent) |
| --- | --- |
| TAATTCTAGGATTATAGCCAAG | -1.33 |
| TAAACAATAGCATTGACTCCTC | -0.391 |
| TTTCTCTATCCTGAATAGCAGA | -1.1 |
| TTTCCAAGCACTAGCACTGGAA | -1.03 |
| TTGAATAGCAGCAAATTTCTCT | 0.213 |
| TATCATGTAAACAATAGCATTG | -1.05 |
| TTTCGGGAAGCTTCTATCTTTT | -1.11 |
| TTTATCTAGAAGATTATGTAGC | 0.313 |
| TGTGATATCTATATTATCCTTT | 0.458 |
| TATCTTCACTGAATTGACCTGA | 0.755 |
| TTACCTTTAGTTACCTTCCTCA | 0.244 |
| TTTCACGATCTGCAGCATCTAT | -0.778 |

target: ARPC1A; experiment: as above; conditions: shRNA

| Sequence | sensor-assay potency score (higher = more potent) |
| --- | --- |
| TTTGGAATATCTAACTTGGAGA | -0.835 |
| TTTTGGAATATCTAACTTGGAG | -0.944 |
| TAACAAACAGAAATGAGTCGTG | 0.708 |
| TATTCAAACAAAACCACACGGC | -0.11 |
| TTGGCTTCCAAACACCATCTTT | -0.586 |
| ATTTGAAGTCACATGATCCTGC | 0.383 |
| TATAGATGTGCACTTCGTGATT | -0.958 |
| TGAAGTCACATGATCCTGCTGC | 0.622 |
| TTTAATGTGCTTGCTCACCCAC | -0.282 |
| TCTGAGACAAATGACACACTTA | 0.156 |
| TTGAGTGATGCTATTCTGGTGC | 0.522 |
| AAATTTGCGACAATCTTGCTTG | -0.036 |
